Activity calls are given as the source filed them. How the source made its calls: active means hit-call score of the fitted dose curve at least 0.9, where 1 is the maximum; inconclusive means response in the unintended direction; inactive means score below 0.9.

The target of this assay is Peroxisome proliferator-activated receptor gamma (Homo sapiens) (UniProt P37231). Kind of assay: OT_PPARg_PPARgSRC1_1440: Odyssey Thera (OT) 24-hour Protein-Complementation Assay for Peroxisome Proliferator-activated Receptor Gamma/ SRC-1 Co-activator (AID 2283388). In outline: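 HEK293T cells transiently transfected with PPARg and SRC-1 fused via (Gly4Ser)2 linker to split Venus YFP fragments (IFP1/IFP2) were dosed 24 h; fixed, Draq5-stained, imaged at 488/635 nm; nuclear/cytoplasmic fluorescence ratio scored versus DMSO baseline, gain-of-signal.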
Chain of Peroxisome proliferator-activated receptor gamma (Homo sapiens) (P37231 whole entry, looked up, the tested form may be a part): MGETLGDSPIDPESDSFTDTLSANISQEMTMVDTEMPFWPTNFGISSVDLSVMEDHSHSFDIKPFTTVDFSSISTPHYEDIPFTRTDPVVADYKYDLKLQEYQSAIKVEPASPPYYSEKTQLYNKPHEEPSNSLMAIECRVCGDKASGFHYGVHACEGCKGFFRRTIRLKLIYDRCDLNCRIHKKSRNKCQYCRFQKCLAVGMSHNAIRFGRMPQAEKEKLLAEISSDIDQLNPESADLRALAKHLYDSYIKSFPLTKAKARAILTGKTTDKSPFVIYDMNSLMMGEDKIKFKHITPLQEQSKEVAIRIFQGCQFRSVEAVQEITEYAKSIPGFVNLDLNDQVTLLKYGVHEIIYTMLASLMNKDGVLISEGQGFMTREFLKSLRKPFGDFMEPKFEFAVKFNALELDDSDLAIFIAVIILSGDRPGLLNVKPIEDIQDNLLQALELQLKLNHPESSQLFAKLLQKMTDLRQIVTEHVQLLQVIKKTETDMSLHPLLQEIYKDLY
With `Clc1ccc(C(Cl)(Cl)Cl)cc1`, the result was inactive. As to `CCCCCCCCCc1ccc(O)cc1`, the outcome was inactive. Turning to `Nn1cnnc1`, the result was inactive. For the compound `CC(C)(c1ccccc1)c1ccc(O)cc1`, the outcome was inactive. As to `Oc1ccc(C(c2ccc(O)cc2)(C(F)(F)F)C(F)(F)F)cc1`, the compound was classed as inactive. On to `O=C(O)C(F)(F)C(F)(F)C(F)(F)C(F)(F)C(F)(F)C(F)(F)C(F)(F)C(F)(F)F`, for which the outcome was inactive. Regarding `ClC1=C(Cl)[C@]2(Cl)[C@@H]3[C@@H](Cl)[C@H]4O[C@H]4[C@@H]3C1(Cl)C2(Cl)Cl`, the compound was classed as inactive. For the compound `CO/C=C(/C(=O)OC)c1ccccc1COc1cccc(C(F)(F)F)n1`, the compound was called inactive. In the case of `O=S(=O)(O)C(F)(F)C(F)(F)C(F)(F)C(F)(F)C(F)(F)C(F)(F)F`, the outcome was inactive. As to `CN(C)c1nc(=O)n(C2CCCCC2)c(=O)n1C`, the result was inactive. As for `CCCCCCCCCC[N+](C)(C)CCCCCCCCCC`, the result was inactive. The value for `O=C(O)C(F)(F)C(F)(F)C(F)(F)C(F)(F)C(F)(F)F` was “inactive”. With `CN(C)CCO`, the outcome was inactive. The value for `C=CC(=O)NCNC(=O)C=C` was “inactive”. For the compound `ClC1=C(Cl)[C@]2(Cl)[C@@H]3[C@@H]4C[C@@H]([C@H]5O[C@@H]45)[C@@H]3[C@@]1(Cl)C2(Cl)Cl`, the outcome was inactive.

Consider `O=NN(c1ccccc1)c1ccccc1`, for which the result was inactive. On to `O=C(N[C@H]1CN2CCC1CC2)c1cc2ccoc2cn1`, for which the result was inactive. As to `O=C(NC(=O)c1cc(F)c(F)cc1Cl)Nc1cc(F)ccc1N1CCC(C(=O)O)CC1`, the result was inactive. As for `CCC(C)c1cc([N+](=O)[O-])cc([N+](=O)[O-])c1O` (configuration not stated), the result was inactive. With `C1CC2OC2CC1C1CO1` (configuration not stated), the call was inactive.

As to `CCCCCCCCOC(=O)c1ccccc1C(=O)OCCCCCCCC`, the outcome was inactive. `Cc1ccccc1O`: the result was inactive. The value for `COS(=O)(=O)OC` was “inactive”; that for `CC(c1ccc(O)cc1)(c1ccc(O)cc1)c1ccc(O)cc1` was “inactive”; that for `OCC(O)CO` was “inactive”. For the compound `Cc1cccc([N+](=O)[O-])c1`, the call was inactive. For `COc1ccc(O)c(C(C)(C)C)c1`, the result was inactive. Turning to `O=S(=O)(O)C(F)(F)C(F)(F)C(F)(F)C(F)(F)F`, the call was inactive. The value for `ClC(Cl)=C(c1ccc(Cl)cc1)c1ccc(Cl)cc1` was “inactive”; that for `Clc1ccc(Cl)cc1` was “inactive”. Then `Oc1c(Cl)c(Cl)c(Cl)c(Cl)c1Cl`, with “inactive”. As to `O=C(O)C(F)(F)C(F)(F)C(F)(F)C(F)(F)C(F)(F)C(F)(F)C(F)(F)C(F)(F)C(F)(F)F`, the compound was classed as inactive.

The values above are taken from PubChem BioAssay (EPA / NIEHS).
